Source: the supplement of paper PMC3334620
Over roughly 33,000 sequences, “E-score (-0.5 to 0.5)” has its median near -0.0014; the highest 2% begin near 0.25. What follows is part of a selection rich in the highest values, with near analogues and random picks from the rest.

target: T1, Cad1 (UniProt P24813); experiment: PBM E-score (8-mer binding enrichment) (E-score (-0.5 to 0.5)); higher = stronger / more preferred TF binding; conditions: protein concentration: 100 nM; construct: GST-full length
T1 sequence: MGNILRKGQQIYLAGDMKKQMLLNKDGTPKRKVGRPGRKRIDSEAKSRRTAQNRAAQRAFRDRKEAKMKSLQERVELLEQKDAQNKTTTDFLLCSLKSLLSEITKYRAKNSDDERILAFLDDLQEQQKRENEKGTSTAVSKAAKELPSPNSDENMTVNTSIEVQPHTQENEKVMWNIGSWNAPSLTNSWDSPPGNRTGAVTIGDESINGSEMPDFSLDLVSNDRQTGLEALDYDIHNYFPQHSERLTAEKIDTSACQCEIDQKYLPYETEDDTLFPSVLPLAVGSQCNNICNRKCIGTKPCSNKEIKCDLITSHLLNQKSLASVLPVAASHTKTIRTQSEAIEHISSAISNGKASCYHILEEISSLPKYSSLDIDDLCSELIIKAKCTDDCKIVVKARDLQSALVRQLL
Procedure, shortened: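 Yeast transcription factors, full-length or as DNA-binding domains, were expressed with a GST tag using PURExpress in vitro transcription/translation. At about 100-200 nM they were applied to universal all-10-mer Agilent arrays, double-stranded by primer extension on fresh or once-stripped slides. Fluorescent anti-GST detected bound protein, and masliner normalised the scans. E-scores for ungapped eight-base words, pooled with reverse complements, came from the Universal PBM Analysis Suite.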

**Q.** How did the “PBM E-score” value turn out when CGCGCGGC was run?
**A.** The value was 0.261.

**Q.** With CCTAGTCA as the sequence, how does the “PBM E-score” value read?
**A.** The value was -0.0765.

**Q.** For CATTTATC, which “PBM E-score” value is on record?
**A.** The value was 0.15.

**Q.** For TCCGGGCA, which “PBM E-score” value is on record?
**A.** Its value is 0.00134.

**Q.** CCCTAAAA was tested. Which “PBM E-score” value did it give?
**A.** Its value is -0.228.

**Q.** AGATTACG was tested. Which “PBM E-score” value did it give?
**A.** Its value is 0.252.

**Q.** How did the “PBM E-score” value turn out when CCCGCCGA was run?
**A.** Its value is -0.0624.

**Q.** How did the “PBM E-score” value turn out when CATCGCGA was run?
**A.** The value was 0.25.

**Q.** How did the “PBM E-score” value turn out when CTCGATTC was run?
**A.** The value was 0.0642.

**Q.** With CATTCAGG as the sequence, how does the “PBM E-score” value read?
**A.** The value was -0.0709.

**Q.** Which “PBM E-score” value does the source give for ACAGCCAA here?
**A.** Its value is 0.0312.

**Q.** AACGAACA was tested. Which “PBM E-score” value did it give?
**A.** The value was 0.269.

**Q.** Which “PBM E-score” value does the source give for ACACGAAT here?
**A.** The value was 0.0874.

**Q.** Which “PBM E-score” value does the source give for AAATACCC here?
**A.** Its value is 0.136.

**Q.** For AAATATTC, which “PBM E-score” value is on record?
**A.** Its value is 0.249.

**Q.** Which “PBM E-score” value does the source give for AAACATAA here?
**A.** Its value is -0.131.

**Q.** CCGCGCGA was tested. Which “PBM E-score” value did it give?
**A.** The value was 0.295.

**Q.** For AACTAAAG, which “PBM E-score” value is on record?
**A.** The value was 0.2.

**Q.** CTAAGCGA was tested. Which “PBM E-score” value did it give?
**A.** The value was 0.0774.

**Q.** Which “PBM E-score” value does the source give for CATTAGAA here?
**A.** Its value is 0.11.

**Q.** How did the “PBM E-score” value turn out when CTTATATA was run?
**A.** The value was 0.331.

**Q.** With AAATTAAT as the sequence, how does the “PBM E-score” value read?
**A.** Its value is 0.288.

**Q.** With AAATGATT as the sequence, how does the “PBM E-score” value read?
**A.** The value was 0.261.

**Q.** How did the “PBM E-score” value turn out when AATTAATC was run?
**A.** Its value is 0.227.

**Q.** How did the “PBM E-score” value turn out when AAAAATTT was run?
**A.** The value was 0.269.

**Q.** How did the “PBM E-score” value turn out when AAGCACAG was run?
**A.** The value was 0.0641.

**Q.** With GACTAAGA as the sequence, how does the “PBM E-score” value read?
**A.** The value was 0.0179.

**Q.** CGCTTCTC was tested. Which “PBM E-score” value did it give?
**A.** Its value is -0.0668.

**Q.** Which “PBM E-score” value does the source give for CAGGTTTC here?
**A.** Its value is 0.111.

**Q.** ATCTCGCG was tested. Which “PBM E-score” value did it give?
**A.** The value was 0.256.

**Q.** How did the “PBM E-score” value turn out when AAGCGACT was run?
**A.** The value was -0.0195.

**Q.** Which “PBM E-score” value does the source give for ACTGTAAG here?
**A.** Its value is 0.167.

**Q.** Which “PBM E-score” value does the source give for AGCCGTCG here?
**A.** Its value is 0.219.

**Q.** Which “PBM E-score” value does the source give for CACTAATC here?
**A.** Its value is 0.262.

**Q.** For ATTAATCC, which “PBM E-score” value is on record?
**A.** The value was 0.161.

**Q.** Which “PBM E-score” value does the source give for ATAATTGA here?
**A.** Its value is 0.149.

**Q.** Which “PBM E-score” value does the source give for GTAAGCGA here?
**A.** Its value is 0.281.

**Q.** For ACATCCCG, which “PBM E-score” value is on record?
**A.** The value was 0.147.

**Q.** For ATTGTCAA, which “PBM E-score” value is on record?
**A.** The value was 0.084.

**Q.** How did the “PBM E-score” value turn out when CAATTTTC was run?
**A.** The value was 0.125.

**Q.** CGTGCGAA was tested. Which “PBM E-score” value did it give?
**A.** Its value is 0.036.

**Q.** With CCGATCGA as the sequence, how does the “PBM E-score” value read?
**A.** The value was 0.0111.

**Q.** CCCTTTAA was tested. Which “PBM E-score” value did it give?
**A.** The value was -0.135.

**Q.** Which “PBM E-score” value does the source give for CAGAGACG here?
**A.** The value was 0.0945.

**Q.** TTCGCGAA was tested. Which “PBM E-score” value did it give?
**A.** Its value is 0.343.

**Q.** How did the “PBM E-score” value turn out when ATGTCGAC was run?
**A.** The value was 0.276.

**Q.** How did the “PBM E-score” value turn out when TACGCTCA was run?
**A.** The value was -0.0567.

**Q.** Which “PBM E-score” value does the source give for AATGTAAA here?
**A.** Its value is 0.193.

**Q.** Which “PBM E-score” value does the source give for ATTATAAT here?
**A.** Its value is 0.227.

**Q.** AAGCCCTT was tested. Which “PBM E-score” value did it give?
**A.** Its value is -0.0922.

**Q.** With TATATAAA as the sequence, how does the “PBM E-score” value read?
**A.** Its value is 0.23.

**Q.** CACCGTGG was tested. Which “PBM E-score” value did it give?
**A.** The value was -0.018.

**Q.** Which “PBM E-score” value does the source give for ATGTCAGA here?
**A.** Its value is -0.0566.

**Q.** Which “PBM E-score” value does the source give for ATTGAATC here?
**A.** Its value is -0.0423.

**Q.** CTCGGATA was tested. Which “PBM E-score” value did it give?
**A.** Its value is 0.193.

**Q.** How did the “PBM E-score” value turn out when TGCGCTAA was run?
**A.** The value was 0.156.

**Q.** For TCCGGAAA, which “PBM E-score” value is on record?
**A.** The value was 0.252.

**Q.** For TACTACTA, which “PBM E-score” value is on record?
**A.** The value was 0.157.

**Q.** How did the “PBM E-score” value turn out when AAGATAGA was run?
**A.** The value was 0.0137.

**Q.** Which “PBM E-score” value does the source give for CGCTACTC here?
**A.** Its value is 0.0265.

**Q.** For ATGAGCCA, which “PBM E-score” value is on record?
**A.** Its value is 0.107.

**Q.** With ATGTGGCC as the sequence, how does the “PBM E-score” value read?
**A.** The value was -0.0491.

**Q.** With AAAATGGA as the sequence, how does the “PBM E-score” value read?
**A.** Its value is 0.267.

**Q.** How did the “PBM E-score” value turn out when GACCCGGC was run?
**A.** Its value is -0.0968.

**Q.** How did the “PBM E-score” value turn out when ACGGCATA was run?
**A.** The value was 0.16.

**Q.** With AACTAATG as the sequence, how does the “PBM E-score” value read?
**A.** Its value is 0.283.

**Q.** CAGCTGAC was tested. Which “PBM E-score” value did it give?
**A.** Its value is 0.182.

**Q.** How did the “PBM E-score” value turn out when GGAAGACA was run?
**A.** The value was -0.0527.

**Q.** ACCGAGAT was tested. Which “PBM E-score” value did it give?
**A.** Its value is 0.0127.

**Q.** With ATAATCAT as the sequence, how does the “PBM E-score” value read?
**A.** The value was 0.252.

**Q.** CATATTTA was tested. Which “PBM E-score” value did it give?
**A.** The value was 0.232.

**Q.** How did the “PBM E-score” value turn out when ACGGCGTA was run?
**A.** The value was 0.0105.

**Q.** ACGTTGGG was tested. Which “PBM E-score” value did it give?
**A.** Its value is 0.0171.

**Q.** With AGATCGAC as the sequence, how does the “PBM E-score” value read?
**A.** The value was 0.0578.

**Q.** CGGGTAGA was tested. Which “PBM E-score” value did it give?
**A.** Its value is 0.0106.

**Q.** With CTAATAAA as the sequence, how does the “PBM E-score” value read?
**A.** The value was 0.0515.

**Q.** AAATATGC was tested. Which “PBM E-score” value did it give?
**A.** Its value is 0.069.

**Q.** GGTGTTAA was tested. Which “PBM E-score” value did it give?
**A.** Its value is 0.0749.

**Q.** Which “PBM E-score” value does the source give for GGAACCGA here?
**A.** The value was 0.0676.

**Q.** For CGCGCTGA, which “PBM E-score” value is on record?
**A.** The value was 0.219.

**Q.** For CGCGTTCC, which “PBM E-score” value is on record?
**A.** Its value is 0.132.

**Q.** How did the “PBM E-score” value turn out when CGAGGCGA was run?
**A.** Its value is 0.0962.

**Q.** For GATGACAA, which “PBM E-score” value is on record?
**A.** The value was 0.304.

**Q.** Which “PBM E-score” value does the source give for ACTCGAAA here?
**A.** Its value is -0.0505.

**Q.** How did the “PBM E-score” value turn out when AACATAAC was run?
**A.** The value was 0.135.

**Q.** For GTCTGCTA, which “PBM E-score” value is on record?
**A.** Its value is 0.218.
